We go through 36 sequences from the OligoGym collection.
Also: reference of the scale not given here.

For the first experiment, the target named is MMP20. Put plainly: pooled miR-30 sensor sort-seq; sequence = guide strand. Conditions: shRNA.
Take TAATTCTACAGCAGCATCGATT: the sensor-assay potency score (higher = more potent) was -0.811.

TTTCCTTTTCCTTTCGTCGTAG returned a sensor-assay potency score (higher = more potent) of 0.328. Still for that read-out and setting: the same measure for TTAATTCTACAGCAGCATCGAT: -0.771; for TTCCTTATCATGGAATTGCTTC: -0.732. Take TTTCCTTTCGTCGTAGCTGTAG: the sensor-assay potency score (higher = more potent) is -0.397. TTTCACATCATCTTTGGGGAGG registered a sensor-assay potency score (higher = more potent) of -0.942. Same read-out and setting: the figure for TTCTACAGCAGCATCGATTTGG is -0.442. Same read-out and setting: the same measure for TTCTTGTACTTATAAGTTGGGT: -0.728; for TGTAGCTCCTTAATCTTCCTTA: -0.0346; for TAGTCTTTTTCCATTTTCCTTT: -0.827.

Take TATTTGTGTAATATTTGTCAAG: the sensor-assay potency score (higher = more potent) was -1.1.

TTCTTGATCACGTTCATTGTGG: the sensor-assay potency score (higher = more potent) was -0.0903.

In a further experiment the target is MMP27. Described as above. As to conditions: shRNA.
In the case of AAGAACATTACTTCTCTGCGGA, the sensor-assay potency score (higher = more potent) worked out at 0.732. The same measure, in the same setting: the same measure for TTTCTTGTGGTCTTATCACAGA: -0.677; for ATTCTTTGTCTTAATGTCGTAT: -0.054; for TTGTGGTCTTATCACAGACGGC: -1.63. The sequence TATTCTTTGTCTTAATGTCGTA came in with a sensor-assay potency score (higher = more potent) of -0.516. Still for that read-out and setting: the figure for TAATTTGGGAACATCAAGGCTG is 0.912. In the case of TATTTCAAGAGAGTAGAACTGG, the sensor-assay potency score (higher = more potent) is 0.764. On the same count and under the same terms, the same measure for TAGTTTATTATTCTGTAGGTGA: -0.199; for TTTGGGAACATCAAGGCTGTTT: -0.134; for TAATTCAAACTCAACATCCGTG: 0.0831. Still for that read-out and setting: the same measure for TTAATTCAAACTCAACATCCGT: -0.367; for TAGGTTTTTCTTGTGGTCTTAT: -0.201.

A further experiment concerns the target MMS22L. The description is as above. As to conditions: shRNA.
TATCTTGCTACAACTTGAGGGC showed a sensor-assay potency score (higher = more potent) of -0.184. Same read-out and setting: the figure for TTTTTTAACAACTTTTGCCAGA is -0.793; for TTAAGTAGTTTATTCAACCAGT it is -0.299; for TTCTTCTAGAATGACACCCTGA it is 0.182. As for TATATTTTAATACTTCACCAAG, the sensor-assay potency score (higher = more potent) was -1.14.

Consider TAATCTTGTCAGTTTGACCAAC, for which the sensor-assay potency score (higher = more potent) is -0.606. Same read-out and setting: the same measure for TTTGAGATTGACAACACACGAT: 0.337. On the same count and under the same terms, the figure for TTCTTGAACACCATCAATGTAT is -0.0869; for TTGCTGACAACATAGGTGCAGG it is -1.03; for TTTATCGCAACAGCAAGTCTTC it is -0.217. Same read-out and setting: the figure for TTGAGATTGACAACACACGATA is -0.65; for TAATCCACCAACTAAAACCTAA it is -0.962.
